# Measurements from ChEMBL document CHEMBL3988442, “University of Dundee, Small-Polar-MMV Screening Library” (2021).
# Out of some 38,000 compounds screened, about 1,200 (3.2%) showed an effect of 50% or more. The median lay at about -58%. This is one part of a sample in which strong results are shown more often than they occur.
# Test system: Plasmodium falciparum
# Assay: Calibr Malaria Delayed Death Assay SOP
# Assay type: functional, organism-based
# Design: scale not given: in the data most compounds retested in dose-response had high values
# Details: concentration 4.99e-06 (unit not given; other assays of the set use mol/L)
row,Compound,Percent Effect [%]
1,Cc1ncc(CNC(C)(C)CO)c2cc(C(=O)c3ccc(Br)cc3)oc12,36.54
2,CNC(=O)c1cn2cc(-c3cccc(Cl)c3)n(CC3CC3)c(=O)c2n1,19.26
3,CCN1CCN(c2ccc(F)cc2C(C)NCc2cscn2)CC1 (stereo unspecified),80.23
4,Cc1ccoc1-c1nnc(CN2CCn3c(nnc3C(C)C)C2)o1,-39.14
5,COCCCNC(=O)Cn1c(-c2cccc(Cl)c2)nc(C)cc1=O,-51.33
6,CCN1CCCC(O)(CN(C)Cc2ccc(C)o2)C1 (stereo unspecified),18.1
7,Cc1c[nH]c(C(=O)N2CCCC2c2ccc(C(=O)N3CCSCC3)s2)n1 (stereo unspecified),-168.9
8,CCNC(=O)[C@@H]1C[C@@H](NC(=O)c2cnc[nH]c2=O)CN1Cc1ccsc1,-128.1
9,COc1ccc2c(c1)OCC(CNC(=O)c1cc(C(C)C)on1)C2 (stereo unspecified),-29.19
10,Cc1cnn(CC(=O)N(CC2CN(C)CCO2)c2nccs2)c1 (stereo unspecified),-66.52
11,COCCN1CCN(CCCS(=O)(=O)c2ccccc2)CC1C (stereo unspecified),-125.8
12,Cn1c(CC(=O)O)c(Sc2ccccc2)c2ccccc21,-130
13,CNC(C)Cc1ccccc1Sc1ccc(O)cc1.Cl (stereo unspecified),87.88
14,COCC1COCCC12CCN(S(=O)(=O)c1ccc(C)cc1)CC2 (stereo unspecified),-77.98
15,O=C(C1CCC1)N1C(CN2CCOCC2)[C@]2(O)CC[C@H]1CC2 (stereo partly specified),-122.6
16,O=C(O)C(F)(F)F.O=C(O)C(F)(F)F.OCCN1CC2(CCN(CC3CC3)CC2)c2ccccc21,-50.6
17,CCOc1cccc2c1OCC(=O)N(c1ccc(N(C)C)cc1)C2,-248.2
18,CCN1CCN(c2ccc(F)cc2C(C)NCc2ccncc2)CC1 (stereo unspecified),71.8
19,CSc1cccc(NC(=O)CCC(=O)Nc2nccs2)c1,-6.233
20,COc1ccc(CCN)cc1-c1ccc(S(C)(=O)=O)cc1,18.27
21,Cc1cc(NC(=O)Cn2ccc(-c3ccc4c(c3)OCO4)n2)n(C)n1,-110.5
22,Cc1cccc(-n2ncc3c(=O)n(CCN4CCCCC4)cnc32)c1C,-32.3
23,CC(NCc1ccc(OCC(N)=O)cc1)c1ccc(Cl)cc1.Cl (stereo unspecified),12.76
24,CCOCC(=O)N1CCC(C2CCN(Cc3ccc(Cl)cc3)C2)CC1 (stereo unspecified),-3.864

row,Compound,Percent Effect [%]
1,Cc1cccc(CSc2nnc(C)n2CC(N)=O)c1,-106.3
2,Cc1ccc2nc(CN(C)Cc3n[nH]c4c3CCCCC4)[nH]c2c1C,85.65
3,COc1ncc(C(=O)NCc2ccc(Br)cc2)cn1,-41.11
4,COc1cc(C)sc1C(=O)NCCC(=O)N(C)c1ccccc1,32.05
5,CC(C)c1nn(C)c(N(C)C)c1CNCC(O)c1ccccc1F (stereo unspecified),-90.64
6,O=c1c(NCc2ccccn2)c(NCC(O)CN2CCOCC2)c1=O (stereo unspecified),-115.3
7,CC(=O)C1(c2ccccc2)CCN(C(=O)C2CNCCO2)CC1 (stereo unspecified),-83.28
8,CC(NCc1ccncc1)c1cc2c(cc1Br)OCCO2 (stereo unspecified),7.247
9,CN1CCC2(CCN(S(=O)(=O)c3ccc(-c4cnco4)s3)CC2)C1,67.52
10,Cc1ccc2[nH]c(CN(C)Cc3n[nH]c4c3CCC4)nc2c1,82.04
11,CCCN(CCc1ccccc1)C(=O)c1ccccc1NCC(=O)O,-32.98
12,Cc1ccc(CNC[C@H]2Cn3cc(-c4ccccc4)nc3CO2)cc1,-116.4
13,O=C(Cn1nc(Br)nc1Br)N1CCCCC1,-129.7
14,CC(NCc1ccc(OCC(N)=O)cc1)c1ccc(Cl)c(Cl)c1.Cl (stereo unspecified),2.26
15,CN1CCCC2(CCN(C(=O)c3ccncc3)C2)C1 (stereo unspecified),-70.03
16,CNC(=O)c1cn2cc(-c3cccc(Cl)c3)n(CC=C(C)C)c(=O)c2n1,56.44
17,CN1CCN(C(=O)c2cc3occc3n2Cc2ccccc2F)CC1,-0.5316
18,CN(CCO)c1nc(-c2ccccn2)nc2c1CCNC2,-87.29
19,COc1cc2nc(NCc3scnc3C)nc(N)c2cc1OC,89.32
20,CN(C)CCN1CCO[C@@H]2CCN(C(=O)c3cccn3C)CC[C@H]21,-62.97
21,COc1cc(C(C)NCc2scnc2C)ccc1SC(F)F (stereo unspecified),16.99
22,COc1c(CNCc2ccccc2Cn2cccn2)c(C)nn1C,54.96
23,CCOC(=O)[C@H]1[C@@H](O)C(=O)N(C)C12CCN(S(=O)(=O)CC)CC2,-82.82
24,COCCN1CCCC2(CCN(Cc3nnc(C4CC4)o3)C2)C1=O (stereo unspecified),-62.36

row,Compound,Percent Effect [%]
1,Cc1ccc(S(=O)(=O)N2CCC(S(C)(=O)=O)CC2)cc1C,-5.803
2,c1ccc(Cc2noc(CCNC3CCOC4(CCOCC4)C3)n2)cc1 (stereo unspecified),-44.81
3,CCOCc1nc2c(c(N(C)Cc3nonc3C)n1)CCNCC2,45.51
4,CC(C)c1nn(C)c(N(C)C)c1CNCC(O)c1cccc(F)c1 (stereo unspecified),28.02
5,CC(C)CC(C)NC1CCN(c2ccc(-c3cscn3)cc2)CC1 (stereo unspecified),-115.7
6,CN(Cc1nccs1)c1nc(-c2ccccn2)nc2c1CCNCC2,83.34
7,CC(C)c1nn(C)c(N(C)C)c1CNCC(O)c1ccccc1 (stereo unspecified),-60.19
8,CCc1ccc2nc(-c3cnn(C)c3)cc(C(=O)N3CCOCC3)c2c1,-101.2
9,O=C(NCCN1CCCC1)c1cc2c(s1)CCN2C(=O)c1ccccc1,-40.79
10,CC(=O)NCC(=O)N1CCC(C2CCN(Cc3ccc(Cl)cc3)C2)CC1 (stereo unspecified),1.574
11,CCOc1ccc(OCC)c(NCc2cc(C)on2)c1,-105.8
12,Cl.NCC1(c2cccc(Br)c2)CCOCC1,78.65
13,COc1ccc(-c2cc(CN)ccc2F)c(OC)c1OC,12.18
14,c1ccc(COCC2CN(Cc3ccsc3)Cc3nccn3C2)nc1 (stereo unspecified),1.035
15,O=C1CCCN1Cc1ncn2c1CN(C(=O)Cc1ccccc1)CCC2,-76.95
16,COCCCN(CCOC)C(=O)Nc1ccccc1Br,-3.396
17,COc1ccc(-c2c(C)nn3c(=N)c(C#N)n[nH]c23)cc1,-120.8
18,CC(C(=O)Nc1ccccc1Sc1ccccc1)S(C)(=O)=O (stereo unspecified),-117.7
19,COc1ccc(CN(Cc2cncn2C)CC2CCCO2)cc1.O=C(O)CC(O)(CC(=O)O)C(=O)O (stereo unspecified),-5.826
20,CC1Oc2c(cccc2C(=O)N2CCCCCC2)NC1=O (stereo unspecified),-198.9
21,CC(c1ccc(F)cc1F)N1CCN(Cc2nccn2C)CC1 (stereo unspecified),-23.71
22,CS(=O)(=O)N1CCC2(CC1)CN(CC1CCOC1)c1ccccc12.O=C(O)C(F)(F)F (stereo unspecified),-57.4
23,COc1ccc(-c2ccccc2CCN)c(OC)c1,80.76
24,CN(Cc1cc2n(n1)CCCNC2)Cc1n[nH]c2c1CCC2,-43.74

row,Compound,Percent Effect [%]
1,CC1CCCCN1C(=O)COCc1nc(-c2ccncc2)no1 (stereo unspecified),-64.65
2,Cc1cc(C(C)(O)CNC(=O)CCn2ccnc2C(C)C)c(C)o1 (stereo unspecified),-18.43
3,CC(C)OC(=O)N1CCC(c2nnc(Cn3ccnc3)n2C)CC1,-243.5
4,Cn1nc(CN2CCCCC2)c2c1CN(C(=O)c1ccccc1)C2,-57.34
5,Cc1ncc2c(n1)CN(Cc1nc3ccccc3o1)CC2,-59.98
6,Fc1cccc(C2(CNC3CCCNC3)CCOCC2)c1 (stereo unspecified),-89.15
7,COc1ccc(C(C)NC(=O)NCCc2ccc(C)nc2)c(OC)c1 (stereo unspecified),-63.03
8,CC(C)NC(=O)N1CC[C@@H]2CN(S(C)(=O)=O)CCO[C@@H]2C1,-58.18
9,O=C(O)C(F)(F)F.O=C(O)C(F)(F)F.c1cncc(CO[C@H]2CN(Cc3ccco3)[C@@H]3COC[C@H]23)c1,-20
10,Cc1cccc(N2CCOCC3(C2)CN(c2cnn(C)c2)C(=O)CO3)n1.O=C(O)C(F)(F)F (stereo unspecified),-79.15
11,COCCNC(=O)[C@@H]1CCO[C@@H]2CCN(Cc3cnn(C)c3)C[C@@H]21,-0.06334
12,CCOCc1nc2c(c(N(C)Cc3ccsc3)n1)CCNCC2,63.06
13,O=C(O)C(F)(F)F.c1cnc(N2CCC3(CC2)CN(CC2CC2)c2ccccc23)nc1,85.9
14,CC1CCN(c2nc3ncc4c(c3c(=O)[nH]2)CC(C)(C)CC4=O)CC1,-163.1
15,O=C(Nc1nncs1)N1CCC(c2ccc(O)cc2)CC1,-154
16,CC(=O)Nc1nc(C2CCN(C(=O)c3cncs3)CC2)cs1,38.41
17,CSCC[C@@H](CO)NC(=O)c1sc(-c2ccc(Cl)cc2)nc1C,-102.9
18,CC(=O)c1c(O)n(C)c2ccccc12,-129.1
19,CC(C)N1CCC(CNC(=O)CCc2cc(F)ccc2F)C1 (stereo unspecified),6.837
20,Cc1ncc(CNC(=O)Cc2cccs2)c(C2CCCN2C)n1 (stereo unspecified),-27.86
21,COCC(O)CN1CCC(=O)N(Cc2ccccc2)Cc2ccccc21 (stereo unspecified),-18.3
22,N#Cc1ccc(NCCCN2C(=O)COc3ccccc32)nc1,-38.04
23,CCn1ccc(-c2cc(C(=O)O)n3nc(C)c(Cl)c3n2)n1,-42.05
24,O=C(NCCc1cnccn1)c1cccc(S(=O)(=O)NC2CCOC2)c1 (stereo unspecified),-80.94
